# Sampled rows, rich in hits. Any-hit rate of the full collection: about 2.4%.
# D2 PAM-1: potentiates the human D2 dopamine receptor allosterically; DiscoveRx D2 beta-arrestin cells, luminescence, 90 min; 100% = 57 uM dopamine signal; hit rate 0.23% among 360,000; potentiation, % (no concentration beside the values); in the data active = potentiation above about 50%; inconclusive = mostly about 30% to 49%
# Target sequence (P14416 whole entry, looked up): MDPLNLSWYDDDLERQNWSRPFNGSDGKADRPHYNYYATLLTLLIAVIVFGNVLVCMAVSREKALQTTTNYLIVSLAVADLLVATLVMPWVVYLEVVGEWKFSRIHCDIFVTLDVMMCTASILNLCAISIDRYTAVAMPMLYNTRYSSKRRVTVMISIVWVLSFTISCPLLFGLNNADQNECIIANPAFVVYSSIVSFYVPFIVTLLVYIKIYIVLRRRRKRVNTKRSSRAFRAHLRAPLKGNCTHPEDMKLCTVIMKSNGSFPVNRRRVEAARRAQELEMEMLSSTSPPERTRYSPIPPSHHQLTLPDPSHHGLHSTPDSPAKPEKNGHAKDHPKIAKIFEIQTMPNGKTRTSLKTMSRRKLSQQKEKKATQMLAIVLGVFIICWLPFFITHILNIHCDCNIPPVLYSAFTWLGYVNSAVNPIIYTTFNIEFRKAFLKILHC
#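 PathHunter beta-arrestin assay in DiscoveRx D2 cells. Compounds were added with an EC20 of dopamine (50 nM final) for 90 min at 37 deg C. Luminescence was read 1 h after detection reagent, with 57 uM dopamine as the EC100 control.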
# D2 ag-1: activates the human D2 dopamine receptor; activation, % (concentration not given with the values); DiscoveRx PathHunter D2 beta-arrestin, luminescence, 90 min; 100% = 57 uM dopamine signal; hit rate 0.084% among 360,000; P14416; in the data active = activation above about 40%; inconclusive = between about 15% and that limit
#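 DiscoveRx PathHunter D2 beta-arrestin cells (2,100/well) attached overnight, then compound-stimulated 90 min at 37 C in HBSS/10 mM HEPES/0.1% Tween-20 buffer; beta-galactosidase complementation read by luminescence after 1 h at ambient temperature. Dopamine 57 uM final (EC100) as control.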
# D2 antagonist: D2 dopamine receptor (human) antagonism; P14416; HEK293 TREx D2 cells, calcium flux, dopamine EC80; inhibition, % at 10 µM; hit rate 2% among 340,000; AID 485344; in the data active = inhibition above about 30%; inactive = below that, where a call was filed; also: 0% is about no effect
#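 Cells plated overnight at 30 C with tetracycline; no-wash calcium dye, 30–90 min RT; 10 s baseline; compound pinned; 180 s read; EC80 dopamine added; another 180 s read.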
# D2 ag-2: agonists of human D2 dopamine receptor; hit rate 0.53% among 340,000; AID 485358; activation, % at 2 µM; HEK293 T-REx D2 cells, calcium flux agonist mode;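 active = activation over 3 SD above normal in the single-dose calcium agonist read, cut at about 30% in these data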; also: 0% is about no effect
#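 Agonism is scored from calcium flux in a force-coupled, inducible HEK293 cell line expressing D2, read kinetically for 180 s after compound addition against dopamine controls.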
# D2 PAM-2: D2 dopamine receptor (human) potentiation. P14416. potentiation, % at 10 µM. HEK293 T-REx D2, calcium flux, EC20 dopamine potentiation. hit rate 0.34% among 340,000. AID 485347;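 active = potentiation over 3 SD above the plate norm, cut at about 30% in these data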; also: 0% is about no effect
#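 Potentiation of an EC20 dopamine calcium response is measured in a force-coupled, tetracycline-inducible Hek293 Trex D2 line. Compound-only kinetic reads over 180 s flag agonists before dopamine addition.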
# Numbers without * were called inactive; u = inconclusive; x = not tested or not shown.
SMILES,D2 PAM-1,D2 ag-1,D2 antagonist,D2 ag-2,D2 PAM-2
CCc1nc2ccc(C(=O)Nc3cc(-c4ccccc4)ccc3OC)cn2c1N(C=O)CCC(C)C,-2,134*,x,x,x
Cc1ccc(C)c(NC(=O)COC(=O)c2cccc3c2C(=O)c2ccccc2C3=O)c1,54*,u,8,-1,-2
O=S(=O)(NCCc1csc(-c2cccnc2)n1)c1cccc(F)c1,-6,0,-1,0,-4
O=C(CSc1nnc2[nH]c(=O)cc(-c3ccccc3)n12)Nc1ccc(OC(F)(F)F)cc1,x,x,x,1,0
COc1cc(/C=C2\SC(=O)N(Cc3ccc(F)cc3)C2=O)cc([N+](=O)[O-])c1O,-1,-2,31*,-2,3
Cc1nc2nc(NC(=O)c3cccc(Cl)c3)[nH]n2c(=O)c1Cc1ccccc1,x,x,x,1,4
Cc1ccc(NC2=C(Cl)C(=O)c3ccccc3C2=O)cc1,21,8,16,0,-4
Cc1ccc(NC(=O)COC(=O)c2ccc3c(c2)OCCO3)cc1,-1,0,3,-3,4
COc1ccc(-n2cnc3cc(C(=O)NCCC4=CCCCC4)ccc32)cc1,x,x,x,1,5
CCN1CCN(C(=O)Nc2ccc(OC)cc2OC)CC1,-5,3,49*,0,12
CCCC(=O)Nc1ccc2oc(-c3ccncc3)nc2c1,-6,-1,1,-1,34*
COc1cc(C)cc2oc(=O)c(CC(=O)N3CCN(C(=O)C4COc5ccccc5O4)CC3)c(C)c12 (stereo not given),12,5,37*,-1,3
c1csc(-c2nnc(NC3CCCCC3)c3ccccc23)c1,-30,-1,43*,1,-31
CCOc1ccc(NC(=O)CCSc2nc(-c3ccc4c(c3)OCO4)cc(C(F)(F)F)n2)cc1,x,x,x,0,5
CC(=O)N1CCN(C(C)=O)C1c1ccccc1,-1,-3,-12,0,3
CC(C(=O)NCc1ccccc1F)n1ccc2cc(S(=O)(=O)N3CCCC3)ccc21 (stereo not given),x,x,x,0,-3
O=C(CC12CC3CC(CC(Br)(C3)C1)C2)NC1CCCC1,-3,0,34*,1,7
CCN(CC)CCCNC(=O)CN1C(=O)CSc2ccc(S(=O)(=O)N3CCOCC3)cc21,-2,-1,-14,1,15
Fc1ccc(N2CCN(C3CCC(c4ccccc4)CC3)CC2)cc1 (stereo not given),0,-4,53*,12,-18
Cc1cccc(C(=O)O/N=C(\N)c2ccc(Cl)cc2)c1,-6,46*,14,0,-9
CCN(CC)c1ccc(/C=N/NC(=O)CNC(=O)c2ccc3c(c2)OCCO3)cc1,-18,-8,33*,0,-19
CCc1ccc(C2CC(=O)Nc3c2c(=O)n(C)c2ncnn32)cc1 (stereo not given),x,x,x,0,5
NCCC(=O)N1c2ccccc2Sc2ccc(Cl)cc21,-7,-5,48*,42*,-13
CN(C)c1ccc(C(=O)N/N=C/c2cc(Br)cc(Br)c2O)cc1,-20,-5,32*,1,-24
C1CCC(NC2=NCCO2)CC1,-9,-1,x,x,x
SMILES,D2 PAM-1,D2 ag-1,D2 antagonist,D2 ag-2,D2 PAM-2
Cc1cc(NC(=O)CSc2nnc(-c3cccnc3)n2Cc2ccccc2)no1,-33,-2,-31,0,-5
Cc1ccc(NC(=O)C2CCCN(c3ncnc4c3nc3n4CCCCC3)C2)cc1Cl (stereo not given),-15,-2,33*,0,-9
O=C1C(Nc2ccccc2)=C(N2CCCCC2)C(=O)c2ccccc21,19,7,-18,0,3
COC(=O)c1ccc(C(c2c(N)n(CC(C)C)c(=O)[nH]c2=O)N2CCN(c3ccccc3)CC2)cc1 (stereo not given),-3,1,x,x,x
O=C(c1ccc(=O)[nH]c1)N1CCN(S(=O)(=O)c2ccccc2)CC1,0,-4,31*,0,23
CCN1C(=O)c2ccccc2Sc2ccc(C(=O)NCCCN(CC(C)C)CC(C)C)cc21,-11,-2,42*,1,-11
O=C(NCC1CCCO1)C(=O)NCC(c1ccco1)N1CCN(c2ccc(F)cc2)CC1 (stereo not given),-12,-3,9,2,5
CN1CCN(CCOCCOc2ccc(Br)cc2Cl)CC1,-6,-4,31*,-2,-34
CN1CCc2c(n(CC(O)CN(CCO)CCO)c3ccccc23)C1=O (stereo not given),-8,-5,7,-3,11
COc1cc(OC)cc(C(=O)N2CCN(c3ccccn3)CC2)c1,1,5,-4,-1,3
CC(C)CC(=O)Nc1ccc(S(=O)(=O)N2CCCC2)cc1,-5,-5,-25,-1,5
O=C(c1ccc(-c2ccccc2)cc1)N1CCN(Cc2ccccn2)CC1,-1,-2,x,x,x
COc1ccccc1/C=C/CN1CCC(Oc2ccc(C(=O)N3CCCCC3)cc2)CC1,-34,1,69*,0,-35
O=C(N/N=C/c1ccccc1O)C1CC(=O)N(c2ccc(Cl)cc2)C1 (stereo not given),-19,3,35*,0,-23
CCOc1ccc(NC(=O)CN(C)Cc2ccc3c(c2)OCO3)cc1S(=O)(=O)N1CCCC1,-1,6,58*,0,-22
COc1ccc(S(=O)(=O)N2CCC(C(=O)NCCN3CCOCC3)CC2)cc1C,-10,-4,34*,1,-4
CC(C)NC(=O)COc1coc(CN2CCN(Cc3ccccc3)CC2)cc1=O,-2,1,-4,2,1
COc1ccc(Cl)cc1NC(=O)CSc1nnc(CN2CCOCC2)n1-c1ccc(Cl)cc1,-24,-2,76*,1,-24
Cc1csc(SCC(=O)Nc2ccc(C)c(F)c2)n1,-17,-3,37*,-1,-23
O=C(NCc1ccccc1Cl)C(=O)NCC(c1ccc2c(c1)OCO2)N1CCOCC1 (stereo not given),x,x,x,1,-7
COc1ccc(N2C(=O)CS(=O)(=O)C23C(=O)N(Cc2ccccc2F)c2ccccc23)cc1Cl (stereo not given),x,x,x,1,4
CCOc1ccc(NC(=O)CSc2oc(-c3ccco3)nc2S(=O)(=O)c2ccc(Cl)cc2)cc1,x,x,x,0,12
CCOc1ccc(N(CC)S(=O)(=O)N2CCCC(C(=O)Nc3ccc(OC)c(Cl)c3)C2)cc1 (stereo not given),x,x,x,1,3
CCOc1ccc(-c2c(C(=O)N/N=C/c3ccc(C)cc3)nnn2-c2nonc2N)cc1,-1,5,-2,39*,6
CCCCN1CCNC[C@@H]1Cc1ccccc1,-11,-5,2,0,-11
CC(=O)Nc1ccc(S(=O)(=O)NC2=NCN(C(C)C)CN2)cc1,x,x,x,-1,2
CC(NS(=O)(=O)c1ccc(OCC(=O)N2CCOCC2)cc1)c1ccccc1 (stereo not given),10,-1,31*,0,8
Cc1cc(O)ccc1NC(=O)CCN1C(=O)c2ccc([N+](=O)[O-])cc2C1=O,73*,u,27,-1,4
COc1ccc(-c2[nH]ncc2/C=N/NC(=O)c2ccc(Br)cc2)c(OC)c1,-10,-7,48*,-1,-27

# Screening data from PubChem.
